PubChem BioAssay (NCI)
This is part of a sample that, as a whole, favours compounds with a hit. Of some 83,000 tested, about 20% had one in any assay.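 Plates (96-well) were seeded with cells, treated with compound at one concentration, and incubated for 48 hours before percent growth was determined.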 Unmarked numbers belong to inactive results. Activity calls are given as the source filed them. The calls were made as follows: active = growth percent below 10; inactive = the rest.

Each molecule was assayed on MDA-MB-468 breast (assay: NCI-60 one-dose screen, 48 h (100 = growth as untreated, 0 = no growth, -100 = all killed)). Conditions: 10 µM unless noted.

Row | Structure (SMILES) | growth
1 | O=C(N/N=C/c1cc(Cl)ccc1O)C(=O)N/N=C/c1cc(Cl)ccc1O | 61.3%
2 | COCCOc1cnc2ccn([C@H](C)c3nnc4c(F)cc(-c5cnn(C)c5)cn34)c(=O)c2c1 | 96.7%
3 | CC1(C)C(=O)/C(=C\c2ccco2)C[C@]2(C)[C@H]3CC=C4[C@@H]5C[C@](C)(C(=O)O)CC[C@]5(C)CC[C@@]4(C)[C@]3(C)CC[C@@H]12 | -47.2% [100 µM] (active)
4 | O=C1c2cccc3cccc(c23)C(=O)N1N1C(=O)c2cccc3c(N4CCNCC4)ccc(c23)C1=O | 91%
5 | O=C(Nc1ccc2ncnc(Nc3ccc(F)c(Cl)c3)c2c1)c1ccccc1 | -8.33% (active)
6 | COc1cc(-c2nnc(-c3nc(-c4cc(OC)c(OC)c(OC)c4)n4ccccc34)o2)ccc1N | 97.7%
7 | Cc1ccc(N2CCN(C(=S)c3cccs3)CC2)cc1 | 88.7%
8 | CCOC(=O)/C(=C/c1c(-c2ccccc2)[nH]c2ccccc12)C(=O)c1ccc(Cl)cc1 | 19.8%
9 | CCC12OC(COc3ccccc3)CN1CCN2c1ccccc1 (stereo not given) | 97.4% [100 µM]
10 | CN1CCN(C(=O)OCc2nc3c(N4CCOCC4)nc(Cl)nc3n2C)CC1 | -69.4% (active)
11 | CCc1ccc(-c2ccc(NC3CCCCCC3)nn2)cc1S(N)(=O)=O | 102%
12 | Cc1ccccc1NC(=O)CN(C)C | 107%
13 | COc1ccc2sc3c(NCCO)nc4ccccc4c3c(=O)c2c1 | 109%
14 | CC(=O)c1ccc(NC(=O)COc2ccc(C3SCC(=O)N3c3ccc(Br)cc3)cc2)cc1 (stereo not given) | 92%
15 | C[C@@]1(N2C(=O)OC[C@@H]2c2ccccc2)C(=O)N([C@H](CC(=O)N2CCC(N3CCCCC3)CC2)C(=O)NCc2cccc(C(F)(F)F)c2)[C@@H]1/C=C/c1ccccc1 | 23.7%
16 | O=C1/C(=C/c2ccc(Br)cc2)COc2ccc(O)c(O)c21 | -51.8% (active)
17 | COc1cc(NC(=O)COc2cc(C)nc3ccc(OC)cc23)cc(OC)c1 | 76.3%
18 | NC(=O)c1cc(Br)ccc1NC(=O)/C=C/c1ccccc1 | 27.8%
19 | O=C1[C@@H]2Cc3c([nH]c4ccccc34)[C@H](c3c(Cl)cccc3Cl)N2C(=O)CN1C1CCN(CC2CCCCC2)CC1 | 47.8%
20 | CCCCCCCC/C=C\CCCCCCCCOc1ccc(CC(=O)NCC[N+]2(C)CCCC2)cc1 | 33.5%

Row | Structure (SMILES) | growth
21 | COc1ccc2nc(NC(=O)CN3CCn4c(nnc4C(F)(F)F)C3)sc2c1 | 84.5%
22 | O=C(/C=C/c1ccc(Cl)cc1)c1ccc(Nc2nc(NCCO)nc(Nc3ccc(Cl)cc3)n2)cc1 | 68.4%
23 | Nc1nc2c(c(=O)[nH]1)C1(C(=O)Nc3ccccc31)c1c(nc(N)[nH]c1=O)N2 | 101%
24 | Cc1nnc2c3nnc(-c4ccc(Cl)cc4)n3c3ccccc3n12 | 100%
25 | CC(C)CCN(CCCNc1c2c(nc3cc(Cl)ccc13)CCCC2)CCC(C)C | 22.6%
26 | CSc1nc2sc3c(c2c(=O)n1-c1ccc(C(C)C)cc1)CCC(=O)C3 | -16.5% (active)
27 | CCCCN(CCCC)CC(O)CN(CC)CC (stereo not given) | 101%
28 | O=C(CSc1nnc(-c2cccs2)n1-c1ccccc1)Nc1ccccc1F | 67.1%
29 | Cc1ccccc1-c1nc(C(Cl)Cl)nc2cc(-c3ccccc3)nn12 | 52.7%
30 | O=C(NOC(=O)c1ccccc1)c1ccccc1 | 105%
31 | COc1cc(OC)cc(C2CC(=O)Nc3c2c(C)nn3-c2nc3ccccc3[nH]2)c1 (stereo not given) | 46.6%
32 | COc1cc(CSc2nc3ccc(Cl)cc3c(=O)n2-c2ccccc2)cc(OC)c1OC | 57.4%
33 | CCOC(=O)c1sc2ncnc(Nc3ccc4c(cnn4C(=O)Nc4ccc(C)c(Cl)c4)c3)c2c1C | 95.1%
34 | CCCCCCCC/C=C\CCCCCCCCOc1cccc(CC(=O)NCC[N+]2(C)CCCC2)c1 | 71.8%
35 | O=c1[nH]c(=O)n(C2CC(O)C(CO)O2)cc1C(F)(F)F (stereo not given) | 62.7%
36 | Nc1ccc(N)c2c1C(=O)c1cccc([N+](=O)[O-])c1C2=O | 54.8%
37 | COc1ccc(NC(=O)CSc2nc3ccccc3c(=O)n2Cc2cc(OC)c(OC)c(OC)c2)cc1 | 104%
38 | COc1cc(C2CC(c3ccc(Nc4nc(NCCO)nc(Nc5ccc(Cl)cc5)n4)cc3)=Nc3c(N)nc(N)nc3N2)cc(OC)c1OC (stereo not given) | 58.6%
39 | CS(=O)(=O)OCC(COS(C)(=O)=O)C(c1ccccc1)c1ccccc1 | 102%
40 | CCN(c1ccccc1)S(=O)(=O)c1cc([N+](=O)[O-])ccc1Cl | -4.6% (active)
